{"source": "PubChem BioAssay (Tox21)", "note": "Records with an inconclusive call do not appear. A number with no mark means an inactive call. The source made the active and inactive calls. Unless noted, calls follow the shape of the full dose curve. % is scaled to controls: 0 for no effect and ±100 for the full control effect.", "data": [{"molecular_target": "Nuclear receptor subfamily 1 group I member 2 (Rattus norvegicus) (UniProt Q9R1A7)", "sequence (Q9R1A7 whole entry, looked up)": "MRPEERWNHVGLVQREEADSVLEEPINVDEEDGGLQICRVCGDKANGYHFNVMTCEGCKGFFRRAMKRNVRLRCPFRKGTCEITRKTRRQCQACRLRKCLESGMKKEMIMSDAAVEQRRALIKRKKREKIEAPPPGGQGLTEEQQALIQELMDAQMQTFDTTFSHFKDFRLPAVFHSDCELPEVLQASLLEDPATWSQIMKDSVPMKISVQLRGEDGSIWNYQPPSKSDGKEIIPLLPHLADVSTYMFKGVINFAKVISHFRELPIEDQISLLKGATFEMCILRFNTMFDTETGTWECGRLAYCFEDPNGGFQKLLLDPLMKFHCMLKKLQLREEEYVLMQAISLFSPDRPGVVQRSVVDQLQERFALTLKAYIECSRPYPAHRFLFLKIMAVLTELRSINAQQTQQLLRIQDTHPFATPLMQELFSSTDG", "assay": "Rat pregnane X receptor (rPXR) activation by small molecules, qHTS assay (AID 1346983; active = well fitted curve in the direction sought with a large enough effect in the repeat runs; an effect the other way counts as inactive or inconclusive; also: nearly all actives have a fitted effect of over 20% in size)", "details": "rPXR luciferase reporter cells, One-Glo luminescence, 24 h; stronger effect = higher value", "outline": "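Cell-based rPXR activation assay: rPXR cells, 2,000 per well, rested 5hr at 37 C, then exposed to compounds in DMSO for 24 hr at 37 C. Luciferase activity read by One-Glo luminescence after 30 min at room temperature.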", "units": {"max activation": "%"}, "values": [{"smiles": "Cc1ccc(S(=O)(=O)N[C@@H](CCCCN)C(=O)CCl)cc1", "max activation": -2.32}, {"smiles": "NC(=O)OCCCc1ccccc1", "max activation": -3.96}, {"smiles": "C[C@@H](N)[C@@H](O)c1ccccc1", "max activation": -1.4}, {"smiles": "COc1cccc([C@@]2(O)CCCC[C@@H]2CN(C)C)c1", "max activation": -2.97}, {"smiles": "CCC(C(N)=O)N1CCCC1=O", "note": "(stereo not given)", "max activation": 4.65}, {"smiles": "ClC1=C(Cl)C2(Cl)C(CBr)CC1(Cl)C2(Cl)Cl", "note": "(stereo not given)", "max activation": 0.545}, {"smiles": "CN1C(=O)COc2c(C(=O)NC3CN4CCC3CC4)cc(Cl)cc21", "note": "(stereo not given)", "max activation": -0.408}, {"smiles": "N[C@@H](Cc1ccc(Oc2cc(I)c(O)c(I)c2)c(I)c1)C(=O)O", "max activation": -1.02}, {"smiles": "C=C1CC[C@@]2(O)[C@H]3Cc4ccc(O)c5c4[C@@]2(CCN3CC2CC2)[C@H]1O5", "max activation": 0.729}, {"smiles": "Cn1c(CCCC(=O)O)nc2cc(N(CCCl)CCCl)ccc21", "max activation": -0.144}]}, {"molecular_target": "Nuclear receptor subfamily 1 group I member 2 (Homo sapiens) (UniProt O75469)", "assay": "CYP3A4 induction through human pregnane X receptor (PXR) by small molecules, qHTS assay (AID 1346984; active = well fitted curve in the direction sought with a large enough effect in the repeat runs; an effect the other way counts as inactive or inconclusive; also: nearly all actives have a fitted effect of over 40% in size; also: potency is read from the fitted curve at half-maximal effect)", "details": "DPX-2 HepG2 PXR, CYP3A4-luciferin luminescence, 24 h; series mostly up to 46.1 µM; activation: at the top concentration", "outline": "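Luminescence readout: luciferase signal after One-Glo (30 min, room temperature), following 3 h at 37C with 3uM final Luciferin-IPA P450 substrate. Cells were DPX-2 (HepG2, PXR/CYP3A4-luc co-transfected) dosed for 24 h.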", "values": [{"smiles": "Cc1ccc(S(=O)(=O)N[C@@H](CCCCN)C(=O)CCl)cc1", "activation": "-7.57%"}, {"smiles": "NC(=O)OCCCc1ccccc1", "activation": "-1.02%"}, {"smiles": "C[C@@H](N)[C@@H](O)c1ccccc1", "activation": "23.8% [at 20.6 µM]"}, {"smiles": "COc1cccc([C@@]2(O)CCCC[C@@H]2CN(C)C)c1", "activation": "1.07%"}, {"smiles": "CCC(C(N)=O)N1CCCC1=O", "note": "(stereo not given)", "activation": "7.84%"}, {"smiles": "ClC1=C(Cl)C2(Cl)C(CBr)CC1(Cl)C2(Cl)Cl", "note": "(stereo not given)", "activation": "-0.831%"}, {"smiles": "CN1C(=O)COc2c(C(=O)NC3CN4CCC3CC4)cc(Cl)cc21", "note": "(stereo not given)", "activation": "-6.34%"}, {"smiles": "N[C@@H](Cc1ccc(Oc2cc(I)c(O)c(I)c2)c(I)c1)C(=O)O", "Potency": "14.1 µM (active)"}, {"smiles": "C=C1CC[C@@]2(O)[C@H]3Cc4ccc(O)c5c4[C@@]2(CCN3CC2CC2)[C@H]1O5", "activation": "-1.03%"}, {"smiles": "Cn1c(CCCC(=O)O)nc2cc(N(CCCl)CCCl)ccc21", "activation": "-64.5%"}]}, {"molecular_target": "Nuclear receptor subfamily 1 group I member 2 (Homo sapiens) (UniProt O75469)", "assay": "Human pregnane X receptor (PXR) activation by small molecules, qHTS assay (AID 1346985; active = well fitted curve in the direction sought with a large enough effect in the repeat runs; an effect the other way counts as inactive or inconclusive; also: nearly all actives have a fitted effect of over 40% in size)", "details": "DPX-2 HepG2 CYP3A4-luciferase, 24 h; series mostly up to 38.3 µM; activation: at the top concentration", "outline": "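DPX-2 cells (HepG2 co-transfected with a PXR response element and a CYP3A4-promoter luciferase construct) were seeded at 2,000 per well, rested 5 hr at 37C, then exposed to DMSO-dissolved compounds for 24 hr. Activation was read as luciferase luminescence.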", "values": [{"smiles": "Cc1ccc(S(=O)(=O)N[C@@H](CCCCN)C(=O)CCl)cc1", "activation": "2.79%"}, {"smiles": "NC(=O)OCCCc1ccccc1", "activation": "-0.154%"}, {"smiles": "C[C@@H](N)[C@@H](O)c1ccccc1", "activation": "1.09% [at 17.1 µM]"}, {"smiles": "COc1cccc([C@@]2(O)CCCC[C@@H]2CN(C)C)c1", "activation": "2.67%"}, {"smiles": "CCC(C(N)=O)N1CCCC1=O", "note": "(stereo not given)", "activation": "-7.19%"}, {"smiles": "ClC1=C(Cl)C2(Cl)C(CBr)CC1(Cl)C2(Cl)Cl", "note": "(stereo not given)", "activation": "21.6%"}, {"smiles": "N[C@@H](Cc1ccc(Oc2cc(I)c(O)c(I)c2)c(I)c1)C(=O)O", "activation": "5.62%"}, {"smiles": "C=C1CC[C@@]2(O)[C@H]3Cc4ccc(O)c5c4[C@@]2(CCN3CC2CC2)[C@H]1O5", "activation": "-7.58%"}, {"smiles": "Cn1c(CCCC(=O)O)nc2cc(N(CCCl)CCCl)ccc21", "activation": "1.84%"}]}, {"molecular_target": "Acetylcholinesterase (Homo sapiens) (UniProt P22303)", "sequence (P22303 whole entry, looked up)": "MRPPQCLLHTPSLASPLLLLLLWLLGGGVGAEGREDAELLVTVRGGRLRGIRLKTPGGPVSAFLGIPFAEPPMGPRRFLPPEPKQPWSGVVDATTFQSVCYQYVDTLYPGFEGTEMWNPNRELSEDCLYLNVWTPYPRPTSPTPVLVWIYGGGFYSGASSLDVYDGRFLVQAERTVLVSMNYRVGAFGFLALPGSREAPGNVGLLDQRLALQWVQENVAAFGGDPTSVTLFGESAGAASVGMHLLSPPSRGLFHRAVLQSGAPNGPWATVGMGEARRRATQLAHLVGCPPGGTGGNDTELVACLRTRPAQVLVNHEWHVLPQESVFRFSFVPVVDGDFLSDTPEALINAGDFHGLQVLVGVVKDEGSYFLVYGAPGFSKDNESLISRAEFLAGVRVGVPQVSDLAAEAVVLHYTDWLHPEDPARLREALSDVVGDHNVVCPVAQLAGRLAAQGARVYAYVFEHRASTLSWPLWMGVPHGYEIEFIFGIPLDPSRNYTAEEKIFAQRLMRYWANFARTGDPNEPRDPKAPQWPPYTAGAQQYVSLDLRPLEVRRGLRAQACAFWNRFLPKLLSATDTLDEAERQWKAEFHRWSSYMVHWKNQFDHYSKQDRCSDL", "assay": "Acetylcholinesterase (AChE) small molecule antagonists: colormetric cell-based qHTS assay (AID 1347395); also: nearly all actives have a fitted effect of over 30% in size; also: potency is read from the fitted curve at half-maximal effect", "details": "SH-SY5Y cells AChE activity, colorimetric (Ellman); series mostly up to 115 µM; activity, negative = inhibition: at the top concentration", "outline": "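Neuroblastoma line SH-SY5Y supplied the enzyme; cells were preincubated with compound for 30 min at 37 C and 5% CO2. Acetylthiocholine with DTNB was then added for 90 min at 37 C, and thiocholine was measured by colour.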", "values": [{"smiles": "C[C@H](CN1CCOCC1)C(C(=O)N1CCCC1)(c1ccccc1)c1ccccc1", "activity, negative = inhibition": "-0.892%"}, {"smiles": "O=C(Cl)C(Cl)Cl", "activity, negative = inhibition": "-1.74%"}, {"smiles": "Cc1ccc(S(=O)(=O)N[C@@H](CCCCN)C(=O)CCl)cc1", "activity, negative = inhibition": "-12.4% [at 52.9 µM]"}, {"smiles": "NC(=O)OCCCc1ccccc1", "activity, negative = inhibition": "1.77% [at 52.9 µM]"}, {"smiles": "CCC(CC)(CNC(=O)CCCO)c1cccc(OC)c1", "activity, negative = inhibition": "0.947% [at 52.9 µM]"}, {"smiles": "CCOC(=O)c1ncn2c1CN(C)C(=O)c1c(I)cccc1-2", "activity, negative = inhibition": "-6.07% [at 52.9 µM]"}, {"smiles": "COc1cccc([C@@]2(O)CCCC[C@@H]2CN(C)C)c1", "activity, negative = inhibition": "2.82% [at 52.9 µM]"}, {"smiles": "CCC(C(N)=O)N1CCCC1=O", "note": "(stereo not given)", "activity, negative = inhibition": "-1.64% [at 52.9 µM]"}, {"smiles": "COc1cc(CC(C)N)cc(OC)c1OC", "note": "(stereo not given)", "activity, negative = inhibition": "3.28%"}, {"smiles": "ClC1=C(Cl)C2(Cl)C(CBr)CC1(Cl)C2(Cl)Cl", "note": "(stereo not given)", "Potency": "inactive"}, {"smiles": "CCCOC(=O)Cc1ccc(OCC(=O)N(CC)CC)c(OC)c1", "activity, negative = inhibition": "-12.8% [at 52.9 µM]"}, {"smiles": "Cl/C=C/CCl", "activity, negative = inhibition": "-0.102%"}, {"smiles": "OCC(Cl)CCl", "note": "(stereo not given)", "activity, negative = inhibition": "1.54%"}, {"smiles": "C[C@H](N)C(=O)c1ccccc1", "activity, negative = inhibition": "0.421%"}, {"smiles": "CCOP(=S)(OCC)Oc1ccc(Cl)cc1Cl", "activity, negative = inhibition": "-12.4%"}, {"smiles": "CCC(C)C(C)(COC(N)=O)COC(N)=O", "note": "(stereo not given)", "activity, negative = inhibition": "1.95% [at 52.9 µM]"}, {"smiles": "COC[C@@H](NC(C)=O)C(=O)NCc1ccccc1", "activity, negative = inhibition": "2.38% [at 52.9 µM]"}, {"smiles": "BrCc1ccc(Br)cc1", "Potency": "71 µM (active)"}, {"smiles": "CCCCCCCCSC(=O)Oc1cc(Cl)nnc1-c1ccccc1", "activity, negative = inhibition": "0.21%"}, {"smiles": "CN1C(=O)COc2c(C(=O)NC3CN4CCC3CC4)cc(Cl)cc21", "note": "(stereo not given)", "Potency": "38.9 µM (active)"}, {"smiles": "COC1=CC(=O)O[C@@H](/C=C/c2ccccc2)C1", "activity, negative = inhibition": "2.4%"}, {"smiles": "C=CCC1(C(C)CC)C(=O)NC(=O)NC1=O", "note": "(stereo not given)", "activity, negative = inhibition": "0.723% [at 52.9 µM]"}, {"smiles": "O=C(Cl)c1ccccc1", "activity, negative = inhibition": "0.613%"}, {"smiles": "CNC(=O)Oc1cc(C)c(N(C)C)c(C)c1", "Potency": "2.52 µM (active)"}, {"smiles": "N[C@@H](Cc1ccc(Oc2cc(I)c(O)c(I)c2)c(I)c1)C(=O)O", "activity, negative = inhibition": "2.46% [at 52.9 µM]"}, {"smiles": "C=C(Cl)CSC(=S)N(CC)CC", "activity, negative = inhibition": "0.377%"}, {"smiles": "C=C1CC[C@@]2(O)[C@H]3Cc4ccc(O)c5c4[C@@]2(CCN3CC2CC2)[C@H]1O5", "activity, negative = inhibition": "0.69% [at 52.9 µM]"}, {"smiles": "NC1(c2ccccc2)CCCCC1", "activity, negative = inhibition": "1.51%"}, {"smiles": "Cn1c(CCCC(=O)O)nc2cc(N(CCCl)CCCl)ccc21", "activity, negative = inhibition": "-2.07% [at 52.9 µM]"}, {"smiles": "CS(=O)(=O)Cl", "activity, negative = inhibition": "-0.866%"}, {"smiles": "Nc1c(Cl)c(F)nc(OCC(=O)O)c1Cl", "activity, negative = inhibition": "1.61%"}]}]}
